Records with an inconclusive call do not appear. Activity calls are given as the source filed them. Calls follow the shape of the dose curve; as a rule, active = well fitted curve in the direction sought with a large enough effect; inconclusive = small, poorly fitted or top-dose-only effect, or effect the other way, or another doubt; inactive = no such curve, though single readings can be large or run the other way.
Target: Pyruvate kinase PKLR (Homo sapiens) (UniProt P30613)
Test: Secondary LDH Assay for Activators of Human Reticulocyte Pyruvate Kinase: for Probe SAR
Settings: purified hPK-R, LDH-coupled NADH fluorescence kinetic; series mostly up to 58.4 µM; activity change, positive = activation: at the top concentration
Text: NIH Chemical Genomics Center [NCGC] Wael M. Rabeh, Lyudmila Nedyalkova and Hee-Wan Park [Structural Genomics Consortium, 100 College St. Toronto, Ontario, Canada] NCGC Assay Overview: Human pyruvate kinase reticulocyte (hPK-R) enzyme was supplied as a highly purified (>95% pure) preparation from Structural Genomics Consortium in Toronto (Ontario, Canada) and a secondary assay was used to evaluate compounds. This assay couples the formation of pyruvate from hPK-R using lactate dehydrogenase (LDH) and NADH. The depletion of NADH is followed in a fluorescent-based kinetic assay that follows the formation of pyruvate to lactate, as catalyzed LDH. Pyruvate kinase substrates, PEP and ADP, were present in the assay at 0.1 mM and 4 mM respectively. In this kinetic assay initial rates were determined by following the fluorescence of NADH depletion.
NCGC Assay Protocol Summary: Three uL of substrate mix (final concentration, 50 mM Tris-Cl pH 8.0, 200 mM KCl, 15 mM MgCl2, 0.1 mM PEP, 4.0 mM ADP, and 0.2 mM NADH) was dispensed into black-solid 1536 well plates. 23 nL of compounds were delivered by a pin tool and 1 uL of enzyme mix (final concentrations, 10 nM hPK-R and 1 uM of LDH) was added. Plates were immediately placed in ViewLux (Perkin Elmer) and NADH fluorescence was determined at 30 second exposure intervals for between 3 and 6 minutes. Data were normalized to the uninhibited and EC100 activation using known activators such as fructose-bis-phosphate.

Sequence of Pyruvate kinase PKLR (Homo sapiens) (P30613 whole entry, looked up): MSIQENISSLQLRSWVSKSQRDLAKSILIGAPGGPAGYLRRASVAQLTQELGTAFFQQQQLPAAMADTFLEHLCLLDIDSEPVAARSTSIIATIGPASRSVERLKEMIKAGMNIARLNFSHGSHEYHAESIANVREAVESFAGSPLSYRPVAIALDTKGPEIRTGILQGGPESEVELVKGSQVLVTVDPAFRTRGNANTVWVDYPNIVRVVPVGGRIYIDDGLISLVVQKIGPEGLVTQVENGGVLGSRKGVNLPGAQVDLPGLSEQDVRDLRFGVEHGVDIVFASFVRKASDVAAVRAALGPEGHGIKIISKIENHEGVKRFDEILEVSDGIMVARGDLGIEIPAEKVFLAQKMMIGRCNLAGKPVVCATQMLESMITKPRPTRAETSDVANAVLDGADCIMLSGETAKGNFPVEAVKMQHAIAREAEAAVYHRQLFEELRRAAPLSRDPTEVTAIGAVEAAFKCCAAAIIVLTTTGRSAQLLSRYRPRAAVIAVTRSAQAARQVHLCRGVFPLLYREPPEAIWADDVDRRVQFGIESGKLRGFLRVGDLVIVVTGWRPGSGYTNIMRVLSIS

Activity change, positive = activation, inactive:
O=C1CCc2cc(S(=O)(=O)Nc3ccccc3Cl)ccc2N1 3.72%
O=C1NS(=O)(=O)c2ccccc21 -1.26%
Cc1ccc(NS(=O)(=O)c2ccc3[nH]c(=O)[nH]c3c2)cc1C 16.2%
Cc1ccc(NS(=O)(=O)c2ccc3c(ccn3C)c2)cc1C 15.4%
Cc1nc(-c2ccc(S(=O)(=O)Nc3ccc(C)c(C)c3)s2)cs1 20.7%
Cc1ccc(NS(=O)(=O)c2cc3c(cc2-c2ccccc2)NC(=O)CO3)cc1C -2.67%
O=C1CCc2cc(S(=O)(=O)Nc3ccc4ccccc4c3)ccc2N1 14.7%
CC(=O)N1CCCc2cc(S(=O)(=O)Nc3ccc(C)c(C)c3)ccc21 6.74%
Cc1ccccc1NS(=O)(=O)c1ccc2c(c1)CCC(=O)N2 4.32%
Cc1cccc(NS(=O)(=O)c2ccc3c(c2)CCC(=O)N3)c1 3.22%
Cc1ccc(NS(=O)(=O)c2cc3c(cc2N2CCCCC2)NC(=O)CC3)cc1C 1.75%
O=C1c2ccccc2C(=O)N1c1nccs1 -2.55%
Fc1ccccc1-c1ccc(-c2nc3ccc(Cl)cn3c2Nc2ccc(Cl)cc2)o1 26.3%
Cc1ccc(NS(=O)(=O)c2cc3c(cc2-c2cn[nH]c2)NC(=O)CO3)cc1C 20.6%
O=S1(=O)N=C(Oc2cccc(Cl)c2)c2ccccc21 11.5%
Cc1ccc(NS(=O)(=O)c2cc3c(cc2Cl)NC(=O)CO3)cc1C 16.5%
O=C1c2ccccc2C(=O)N1c1cccnc1 14%
O=C1c2ccccc2C(=O)N1c1ccc(Cl)cc1 -6.82%
O=C1c2ccccc2C(=O)N1c1ccc2ccccc2n1 -3.58%
Cc1ccc(N(C)S(=O)(=O)c2ccc3c(c2)CCC(=O)N3)cc1C 10.7%
Cc1ccccc1Nc1c(-c2ccc(Cl)s2)nc2ccccn12 13.1%
O=C1c2ccccc2C(=O)N1c1ncccc1O 5.36%
COc1ccc(S(=O)(=O)Nc2ccc(C)c(C)c2)cc1 16.3%
Cc1ccc2nc(-c3ccc(C)o3)c(Nc3ccc4c(c3)OCO4)n2c1 2.48%
COc1cccc(Cn2ncc3c4sc(SC)cc4n(C)c3c2=O)c1 25.1%
Cc1ccc(NS(=O)(=O)c2cccc(F)c2)cc1C 3.69%
Cc1ccc2nc(-c3cccs3)c(Nc3ccccc3)n2c1 -11.4%
Cc1ccc(-c2nc3ccc(Cl)cn3c2Nc2ccccc2)o1 -3.81%
Cc1ccc(NS(=O)(=O)c2cccc(C(=O)O)c2)cc1C 12.2%
COc1cccc(N2C(=O)c3ccccc3C2=O)n1 8.18%
O=C1CCc2cc(S(=O)(=O)NCc3ccccc3)ccc2N1 1.98%
Cc1cc(C)n2c(Nc3ccccc3)c(-c3ccc(C)o3)nc2n1 3.71%
Cc1ccc(NS(=O)(=O)c2cc3c(cc2C)NC(=O)CO3)cc1C 27.4%
CCCCN1C(=O)c2ccccc2C1=O -5.61%
Cc1ccc(NS(=O)(=O)c2cc3c(cc2/C=C/c2ccccc2)NC(=O)CO3)cc1C 7.5%
CC(=O)N1c2ccc(S(=O)(=O)Nc3ccc(C)c(C)c3)cc2CC1C (stereo not given) 4.45%
Cc1ccc(C)c(OC2=NS(=O)(=O)c3ccccc32)c1 -3.42%
Cc1ccc(N2C(=O)c3ccccc3C2=O)c(C)c1 -7.03%
O=S1(=O)N=C(Oc2ccccc2)c2ccccc21 7.61% [at 82.8 µM]
O=C1CCc2cc(S(=O)(=O)Nc3ccc4c(c3)OCCO4)ccc2N1 5.81%
